# Active and inactive are the calls of the source. Unless noted, no rule for the calls is given here.
# Legend:
# [1] = system: Wnt5a (protein binding on small-molecule microarray); test: small molecules binding Wnt5a protein – biophysical, small-molecule microarray, 635/667 nm fluorescence, primary screen (AID 1142); settings: 635 nm fluorescence, higher = more signal;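 also: fluorescence read at 667 nm with signal to noise per printed feature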
# [2] = ATP-based viability of Huh7 replicon cells – cell-based, CellTiter-Glo luminescence, basal, 48 h, cytotoxicity control for HCV replication inhibitor project, primary screen (AID 1143); settings: higher = more signal, called active from +8 up or from −8 down;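 also: Huh7 hepatoma cells carrying a hepatitis C replication reporter with no stimulus; test concentration not given here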
# [3] = Pseudomonas biofilm growth suppression – PAO1 strain, BacTiter-Glo luminescence, LB-PBS, primary screen (AID 1144); settings: P. aeruginosa PAO1 biofilm, 12 h, higher = more signal
# [4] = basal CRE-LacZ reporter activity in PC12 – cell-based, unstimulated, primary screen (AID 1145); settings: no forskolin, luminescence, 4.5 h, higher = more signal, called active from +8 up or from −8 down
# [5] = forskolin-driven CRE-LacZ activity in PC12 – cell-based, CRE-LacZ reporter, forskolin-stimulated, primary screen (AID 1146); settings: luminescence, 4.5 h, higher = more signal, called active from +8 up or from −8 down;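 also: PC12 cells with 6xCRE LacZ reporter stimulated by forskolin 10 µM; beta-galactosidase reporter signal reflecting CREB driven transcription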
# [6] = target: Streptavidin (Streptomyces avidinii) (UniProt P22629); test: compounds binding control protein streptavidin – biophysical, small-molecule microarray, 635/667 nm fluorescence, artefact control for SMM compound annotation, primary screen (AID 1147); settings: higher = more signal;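 also: signal reflects streptavidin binding to arrayed compounds as a control protein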
# [7] = probe aInhba binding on compound microarray – biochemical, small-molecule microarray, 635/667 nm fluorescence, primary screen (AID 1148); settings: higher = more signal;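 also: score merges 667nm spot fluorescence with signal-to-noise for antibody binding to printed compounds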
# Torsin-1A (Homo sapiens) [8] = target: Torsin-1A (Homo sapiens) (UniProt O14656); test: TOR1A wild-type binding on microarray – cell lysate, small-molecule microarray, lysate, 635/667 nm, primary screen (AID 1149); settings: COS7 hTOR1A-WT lysate, 635 nm fluorescence, higher = more signal
# Torsin-1A (Homo sapiens) [9] = target: Torsin-1A (Homo sapiens) (UniProt O14656); test: torsin A mutant lysate binding on microarrays – cell lysate, small-molecule microarray, COS7 lysate, 635/667 nm fluorescence, primary screen (AID 1150); settings: COS7 hTOR1A mutant lysate, 635 nm fluorescence, higher = more signal;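 also: score pools 667 nm emission and signal to noise measuring lysate protein binding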
# [10] = system: Sonic hedgehog protein (Shh); test: Sonic hedgehog microarray binding compounds – biochemical, small-molecule microarray, 635/667 nm fluorescence, primary screen (AID 1151); settings: 635 nm fluorescence, higher = more signal;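 also: Shh protein binding to compounds spotted on small-molecule microarray slides; score combines spot fluorescence intensity with signal-to-noise across triplicate slides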
# [11] = optical density shifts of acrAB sulA E. coli – strain DRC41, OD650, 48 h, E. coli filamentation inducer project, primary screen (AID 1152); settings: higher = more signal, called active from +8 up or from −8 down;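 also: E. coli MC1000 strain DRC41 lacking acrAB efflux pump and sulA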
# [12] = probe aLefty1 binding on compound microarray – biochemical, small-molecule microarray, 635/667 nm fluorescence, primary screen (AID 1153); settings: higher = more signal;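 also: score merges spot fluorescence with signal-to-noise ratio from the scanned slide images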
# [13] = plasmodial surface anion channel blockers, osmotic lysis – cell-based, P. falciparum Indochina, OD700, 1 h, primary screen (AID 1154); settings: P. falciparum Indochina infected RBC osmotic lysis, higher = more signal, called active from +8 up or from −8 down
# [14] = plasmodial surface anion channel blockers, osmotic lysis – cell-based, P. falciparum Indochina, OD700, 2 h, primary screen (AID 1155);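 also: lysis reports solute entry through the parasite surface anion channel PSAC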; settings: P. falciparum Indochina infected erythrocytes, higher = more signal, called active from +8 up or from −8 down
# [15] = changes in parasitized red cell lysis, either direction – P. falciparum Indochina, OD700, 3 h, PSAC antagonist project, primary screen (AID 1156); settings: P. falciparum-infected erythrocytes, osmotic lysis, higher = more signal, called active from +8 up or from −8 down
# [16] = plasmodial surface anion channel blockers, osmotic lysis – cell-based, P. falciparum Indochina, OD700, 18 h, primary screen (AID 1157); settings: P. falciparum Indochina infected erythrocytes, osmotic lysis OD700, 18 h; higher = more signal, called active from +8 up or from −8 down
# [17] = S6 kinase pathway phospho-S6 level changes – cell-based, A549, cytoblot, luminescence, serum-stimulated, primary screen (AID 1158); settings: 5 h, higher = more signal;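 also: serum-stimulated A549 lung adenocarcinoma cells; signal is phosphorylated S6 detected by cytoblot immunostaining with HRP secondary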
# [18] = target: NADPH oxidase 2 (Homo sapiens) (UniProt P04839); test: compounds shifting NOX2 Amplex Red fluorescence – cell-based, HEK293-NOX2, PMA-stimulated, NOX inhibitor project, primary screen (AID 1159); settings: 45 min, higher = more signal, called active from +8 up or from −8 down; also: test concentration not given here
# [19] = target: NADPH oxidase 4 (Homo sapiens) (UniProt Q9NPH5); test: compounds shifting NOX4 Amplex Red fluorescence – cell-based, HEK293-NOX4, tetracycline-induced, NOX inhibitor project, primary screen (AID 1160); settings: HEK293-NOX4, Amplex Red H2O2 fluorescence, 45 min; higher = more signal, called active from +8 up or from −8 down
# [20] = target: NADPH oxidase 5 (Homo sapiens) (UniProt Q96PH1); test: compounds shifting NOX5 Amplex Red fluorescence – cell-based, HEK293-NOX5, NOX inhibitor project, primary screen (AID 1161); settings: HEK293-NOX5, ionomycin, 45 min, higher = more signal
# Chain of NADPH oxidase 5 (Homo sapiens) (Q96PH1 whole entry, looked up): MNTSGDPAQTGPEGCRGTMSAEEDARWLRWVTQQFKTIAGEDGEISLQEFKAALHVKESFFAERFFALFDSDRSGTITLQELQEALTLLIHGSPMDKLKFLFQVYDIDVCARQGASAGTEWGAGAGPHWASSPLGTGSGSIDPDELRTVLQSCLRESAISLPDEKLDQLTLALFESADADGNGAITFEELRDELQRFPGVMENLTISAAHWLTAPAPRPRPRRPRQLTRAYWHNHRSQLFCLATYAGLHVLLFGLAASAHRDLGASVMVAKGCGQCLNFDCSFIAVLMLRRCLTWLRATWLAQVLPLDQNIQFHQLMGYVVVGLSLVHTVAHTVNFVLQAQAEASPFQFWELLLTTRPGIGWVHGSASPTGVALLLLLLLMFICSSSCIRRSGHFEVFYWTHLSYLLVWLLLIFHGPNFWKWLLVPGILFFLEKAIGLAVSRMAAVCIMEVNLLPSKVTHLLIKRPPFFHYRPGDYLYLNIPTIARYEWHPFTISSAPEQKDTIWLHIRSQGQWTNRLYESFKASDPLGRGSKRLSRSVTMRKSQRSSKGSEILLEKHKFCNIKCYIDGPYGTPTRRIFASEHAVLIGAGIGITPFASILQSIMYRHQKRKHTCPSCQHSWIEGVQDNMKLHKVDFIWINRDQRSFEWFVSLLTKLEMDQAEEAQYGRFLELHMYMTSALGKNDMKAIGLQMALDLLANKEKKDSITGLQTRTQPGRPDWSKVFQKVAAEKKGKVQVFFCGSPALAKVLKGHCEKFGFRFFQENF
# Chain of NADPH oxidase 4 (Homo sapiens) (Q9NPH5 whole entry, looked up): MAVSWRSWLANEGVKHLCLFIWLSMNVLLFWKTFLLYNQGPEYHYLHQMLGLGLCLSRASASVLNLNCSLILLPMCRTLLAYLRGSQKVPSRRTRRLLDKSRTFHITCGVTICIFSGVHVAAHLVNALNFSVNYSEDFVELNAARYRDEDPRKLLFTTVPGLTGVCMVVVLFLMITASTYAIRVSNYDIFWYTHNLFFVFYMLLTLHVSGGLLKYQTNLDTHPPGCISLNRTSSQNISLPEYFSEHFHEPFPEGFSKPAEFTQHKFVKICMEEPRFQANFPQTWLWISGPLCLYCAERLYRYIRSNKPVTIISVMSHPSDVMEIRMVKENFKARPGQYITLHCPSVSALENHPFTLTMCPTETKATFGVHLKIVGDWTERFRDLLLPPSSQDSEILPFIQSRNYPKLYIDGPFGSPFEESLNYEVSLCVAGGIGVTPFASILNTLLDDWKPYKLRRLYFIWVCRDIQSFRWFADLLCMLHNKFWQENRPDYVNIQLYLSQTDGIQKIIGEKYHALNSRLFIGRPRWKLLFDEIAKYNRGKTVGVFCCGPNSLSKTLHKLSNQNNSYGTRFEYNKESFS
# Chain of Streptavidin (Streptomyces avidinii) (P22629 whole entry, looked up): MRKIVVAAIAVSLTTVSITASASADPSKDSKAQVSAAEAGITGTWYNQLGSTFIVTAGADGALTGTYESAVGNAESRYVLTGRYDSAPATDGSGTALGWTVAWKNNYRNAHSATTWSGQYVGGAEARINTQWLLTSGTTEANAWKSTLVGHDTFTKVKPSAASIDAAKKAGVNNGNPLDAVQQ
# Chain of NADPH oxidase 2 (Homo sapiens) (P04839 whole entry, looked up): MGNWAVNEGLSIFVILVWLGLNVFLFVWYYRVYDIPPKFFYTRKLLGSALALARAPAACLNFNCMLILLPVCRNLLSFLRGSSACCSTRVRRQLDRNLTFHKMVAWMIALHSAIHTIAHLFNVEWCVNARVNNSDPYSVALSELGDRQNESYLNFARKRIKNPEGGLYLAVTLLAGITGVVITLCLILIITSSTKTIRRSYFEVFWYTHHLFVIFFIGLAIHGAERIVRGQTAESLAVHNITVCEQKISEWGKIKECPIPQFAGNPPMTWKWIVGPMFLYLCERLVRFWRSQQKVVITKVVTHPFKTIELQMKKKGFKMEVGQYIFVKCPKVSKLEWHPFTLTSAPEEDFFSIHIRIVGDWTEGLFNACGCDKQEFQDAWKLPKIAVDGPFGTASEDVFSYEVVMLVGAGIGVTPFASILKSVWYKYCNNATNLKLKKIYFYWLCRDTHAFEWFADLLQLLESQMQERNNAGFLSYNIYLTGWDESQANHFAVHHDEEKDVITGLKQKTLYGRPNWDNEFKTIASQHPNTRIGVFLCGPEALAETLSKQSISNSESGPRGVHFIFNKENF
# Chain of Torsin-1A (Homo sapiens) (O14656 whole entry, looked up): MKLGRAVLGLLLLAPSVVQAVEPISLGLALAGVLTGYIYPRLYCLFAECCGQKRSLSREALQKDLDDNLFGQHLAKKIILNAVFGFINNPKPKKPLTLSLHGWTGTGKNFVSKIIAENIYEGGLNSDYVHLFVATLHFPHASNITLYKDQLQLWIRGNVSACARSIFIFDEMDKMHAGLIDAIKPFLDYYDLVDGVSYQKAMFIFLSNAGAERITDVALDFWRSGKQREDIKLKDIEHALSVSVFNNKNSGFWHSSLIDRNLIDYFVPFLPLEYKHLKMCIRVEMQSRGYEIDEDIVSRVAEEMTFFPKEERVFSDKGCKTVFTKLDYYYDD
Structure (SMILES),composite z-score [1],z-score [2],z-score [3],z-score [4],z-score [5],composite z-score [6],composite z-score [7],composite z-score (Torsin-1A (Homo sapiens) [8]),composite z-score (Torsin-1A (Homo sapiens) [9]),composite z-score [10],z-score [11],composite z-score [12],z-score [13],z-score [14],z-score [15],z-score [16],z-score [17],z-score [18],z-score [19],z-score [20]
C=CCNC(=O)[C@H]1[C@@H]2C(=O)O[C@@H](c3ccccc3)[C@@H](c3ccccc3)N2[C@@H](c2ccccc2OCCO)[C@]12C(=O)N(C(=O)OCCOC)c1ccccc12,0.307,-4.39 (inactive),0.369 (inactive),-0.195 (inactive),6.34 (inactive),0.618,-0.358,-0.025,0.664,1.14,-0.557 (inactive),0.162,2.31 (inactive),1.1 (inactive),-0.337 (inactive),0.973 (inactive),0.015,1.14 (inactive),0.676 (inactive),0.348
O=C1N(CCS(=O)(=O)c2ccccc2)c2ccccc2[C@@H]2OC(c3ccc(OCCCO)cc3)=N[C@]12CCS(=O)(=O)c1ccccc1,0.277,-1.35 (inactive),0.647 (inactive),2.41 (inactive),0.103 (inactive),1.12,0.103,0.741,1.43,1.3,-0.927 (inactive),0.677,28.2 (active),23.7 (active),1.18 (inactive),3.96 (inactive),-0.47,0.678 (inactive),2.42 (inactive),2.43
C=C(/C(=C/C[C@@H](OC(C)=O)c1ccccc1OCCO)c1cc(C(=O)OC)ccc1OC)C(C)C,0.332,-1.94 (inactive),0.217 (inactive),16.2 (active),-0.37 (inactive),-0.576,-0.024,0.212,-0.461,1.02,0.516 (inactive),-0.0545,14.6 (active),2.61 (inactive),1.4 (inactive),0.994 (inactive),0.0105,1.58 (inactive),-0.286 (inactive),-1.43
O=C1O[C@@H](c2ccccc2)[C@@H](c2ccccc2)N2[C@@H](c3ccc(OCCO)cc3)[C@]3(C(=O)Nc4ccc(C#CCCO)cc43)[C@@H](C(=O)Nc3nc4ccccc4s3)[C@H]12,0.482,-2.56 (inactive),-0.397 (inactive),0.389 (inactive),0.0759 (inactive),1.05,0.0291,0.222,0.79,0.589,2.3 (inactive),0.573,1.01 (inactive),-0.0042 (inactive),-1.53 (inactive),-1.15 (inactive),0.922,0.762 (inactive),0.868 (inactive),1.52
CC(=O)c1ccc(C(O)C2C=CC3C(=O)N(C)C(=O)C3N2NC(=O)OC(C)(C)C)cc1 (stereo not given),0.468,0.847 (inactive),0.626 (inactive),0.246 (inactive),1.51 (inactive),1.83,0.182,-0.0551,0.548,-0.0538,-1.33 (inactive),0.186,1.24 (inactive),0.957 (inactive),0.0395 (inactive),0.95 (inactive),-1.51,-0.455 (inactive),-1.57 (inactive),-1.01
COCCOC(=O)N1C(=O)[C@@]2(c3ccccc31)[C@H](C(=O)N1CCCCCCC1)[C@H]1C(=O)O[C@H](c3ccccc3)[C@H](c3ccccc3)N1[C@@H]2c1ccc(O)cc1,1.21,-2.11 (inactive),-1.14 (inactive),-1.15 (inactive),-1.03 (inactive),2.17,2.13,2.14,2.57,2.17,1.51 (inactive),3.16,0.822 (inactive),-0.0852 (inactive),0.367 (inactive),-0.0764 (inactive),1.94,-3.28 (inactive),-0.538 (inactive),-4
CCCC=C(CCC)[C@@H](NS(=O)(=O)c1ccc(Cl)cc1)c1ccccc1,0.0207,-2.29 (inactive),-0.527 (inactive),0.197 (inactive),0.261 (inactive),0.489,0.0807,-0.721,-0.292,-1.12,-2.04 (inactive),0.345,1.02 (inactive),0.1 (inactive),1.16 (inactive),0.814 (inactive),0.717,-1.64 (inactive),-3.24 (inactive),1.59
C=CCC(OC(C)=O)[C@@H]1[C@@H](N(Cc2cccc3ccccc23)C(=O)c2cccc3ccccc23)c2cc(OCCCO)ccc2N1C(=O)Cc1ccc2ccccc2c1 (stereo not given in full),-0.0137,-1.61 (inactive),0.576 (inactive),-0.36 (inactive),0.272 (inactive),-0.166,0.0497,-1.07,-0.736,0.882,-0.341 (inactive),0.211,0.704 (inactive),0.0473 (inactive),1.02 (inactive),0.334 (inactive),0.326,-1.93 (inactive),-0.859 (inactive),-2.79
COCCOC(=O)N1C(=O)[C@@]2(c3cc(C#CCC(C(=O)OC)C(=O)OC)ccc31)[C@H](c1ccc(OCCO)cc1)N1[C@H](c3ccccc3)[C@H](c3ccccc3)OC(=O)[C@H]1[C@@H]2C(=O)N1CCCCCCC1,0.803,-1.67 (inactive),-0.147 (inactive),-0.467 (inactive),-0.553 (inactive),2.53,1.91,2.42,1.98,1.58,0.759 (inactive),2.81,3.66 (inactive),1.98 (inactive),1.04 (inactive),0.901 (inactive),-0.0522,2.05 (inactive),0.397 (inactive),2.28
C=CC(CO)NC(=O)OCC1c2ccccc2-c2ccccc21 (stereo not given),0.237,0.0812 (inactive),0.219 (inactive),1.03 (inactive),0.584 (inactive),0.0333,-0.183,0.743,0.724,0.775,-0.878 (inactive),-0.188,-0.0039 (inactive),-0.124 (inactive),-1.03 (inactive),0.182 (inactive),0.078,-0.385 (inactive),0.0866 (inactive),0.23
COCCn1c(C(=O)N2CCCC2)cc2c1C[C@H]1CN(C(=O)c3ccccc3)[C@@](Cc3ccccc3)(C(=O)OC)[C@@H]21,0.576,-1.01 (inactive),-0.784 (inactive),-0.182 (inactive),-0.034 (inactive),0.393,0.679,0.22,1.18,-0.193,-0.91 (inactive),1.46,1.46 (inactive),0.103 (inactive),1.98 (inactive),1.01 (inactive),1.09,0.582 (inactive),-0.6 (inactive),-3.94
COCCOC(=O)N1C(=O)[C@@]2(c3cc(C#CC4=CCCCC4)ccc31)[C@H](c1ccc(OCCO)cc1)N1[C@H](c3ccccc3)[C@H](c3ccccc3)OC(=O)[C@H]1[C@@H]2C(=O)N1CCCCCCC1,0.266,-4.59 (inactive),-1.17 (inactive),-0.698 (inactive),-1.13 (inactive),0.945,1.05,0.984,0.84,1.91,3.39 (inactive),1.85,2.24 (inactive),0.742 (inactive),0.171 (inactive),-0.521 (inactive),2.26,1.44 (inactive),0.639 (inactive),1.3
C=CCC(OC(C)=O)[C@@H]1[C@@H](N(Cc2ccc(-c3cccc(C(F)(F)F)c3)o2)C(=O)Cc2ccc(OC)cc2)c2cc(OCCCO)ccc2N1C(=O)c1ccc2ccccc2n1 (stereo not given in full),-0.162,-1.45 (inactive),0.6 (inactive),0.339 (inactive),0.792 (inactive),-0.356,0.0517,0.0833,-0.475,0.38,-0.797 (inactive),-0.0046,0.83 (inactive),0.74 (inactive),0.959 (inactive),0.289 (inactive),0.342,-0.236 (inactive),-1.23 (inactive),-1.45
CCCCC(O)C1C=CC2C(=O)NC(=O)C2N1Nc1ccc(Cl)cc1Cl (stereo not given),-0.188,-1.19 (inactive),-0.441 (inactive),0.819 (inactive),-0.123 (inactive),0.27,0.166,-0.58,0.571,-0.614,-1.73 (inactive),0.396,2.42 (inactive),1.53 (inactive),0.39 (inactive),0.998 (inactive),-0.787,-0.461 (inactive),-5.64 (inactive),-3.41
CCCCC(O)C1C=CC2C(=O)N(C)C(=O)C2N1Nc1ccccc1 (stereo not given),0.0991,0.898 (inactive),-0.556 (inactive),-0.14 (inactive),0.721 (inactive),0.264,0.106,0.29,0.0531,-0.768,-1.37 (inactive),0.165,-0.242 (inactive),0.735 (inactive),0.243 (inactive),1.17 (inactive),-1.35,-1.32 (inactive),-3.48 (inactive),-2.72
